From PubChem BioAssay (Tox21) come the findings set out here.

Records with an inconclusive call do not appear. The source made the active and inactive calls. Calls come from the whole dose curve.

One assay in a line: qHTS assay to identify small molecule agonists of the AP-1 signaling pathway - cell viability counter screen (AID 1159525). Note: nearly all actives have a fitted effect of over 55% in size. Conditions: ME-180 AP-1-bla cells viability, ATP luminescence, 5 h; series mostly up to 76.8 µM. In a few lines:
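Same-well cytotoxicity counter screen of the Tox21 10K library in ME-180 cells. The readout is ATP-dependent luminescence after 5 h compound treatment. Data are normalised to DMSO and tetra n-octyl ammonium bromide controls.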
(Quantitative high-throughput screening tests each substance at several concentrations.)
For the compound `CC(N)CN` (stereo unspecified), the outcome was inactive.

As to `Cc1cc(OI)c(C(C)C)cc1-c1cc(C(C)C)c(OI)cc1C`, the call was inactive.

`CCc1nn(CCCN2CCN(c3cccc(Cl)c3)CC2)c(=O)n1CCOc1ccccc1`: the call was inactive.

Turning to `CCN(Cc1cccc(S(=O)(=O)O)c1)c1ccc(C(=C2C=CC(=[N+](CC)Cc3cccc(S(=O)(=O)[O-])c3)C=C2)c2ccccc2)cc1`, the outcome was inactive.

Regarding `O=C(CCCN1CCN(c2ccc(F)cc2)CC1)NC1c2ccccc2CSc2ccccc21` (stereo unspecified), the result was inactive.

Turning to `C=CCNc1nc(NCC=C)nc(N2CCN(C(c3ccc(F)cc3)c3ccc(F)cc3)CC2)n1`, the compound was classed as inactive.

`CC(C)CCCC(=O)O`: the compound was classed as inactive.

Take `COCCOC`: the compound was classed as inactive.

Turning to `O=C(CS)OCCOC(=O)CS`, the result was inactive.

`CCCc1c(OCCCOc2ccc(OCC(=O)O)cc2)ccc(C(C)=O)c1O`: the call was inactive.

In the case of `CCCCCCCCCCCC[N+](C)(C)CC(=O)[O-]`, the call was inactive.

With `Cc1occc1C(=O)Nc1ccc(C(=O)N2CCC(F)(F)/C(=C\C(=O)N3CCC(N4CCCCC4)CC3)c3ccccc32)cc1`, the call was inactive.

Consider `O=C1OCCN1/N=C/c1ccc([N+](=O)[O-])o1`, for which the outcome was inactive.

`COC(OC)(C(=O)c1ccccc1)c1ccccc1`: the call was inactive.

As for `CO/N=C1\CN(c2nc3c(cc2F)c(=O)c(C(=O)O)cn3C2CC2)CC1CN` (stereo unspecified), the call was inactive.

In the case of `CC(C)C(OC(=O)c1ccccc1)C(C)(C)COC(=O)c1ccccc1` (stereo unspecified), the compound was classed as inactive.

For the compound `O=C(Nc1ccc([N+](=O)[O-])cc1)Nc1ccc([N+](=O)[O-])cc1`, the compound was called inactive.

As for `CC(C)(CCl)c1ccccc1`, the compound was called inactive.

For the compound `Cc1nccn1-c1ccc(Sc2cccc(C3(C(N)=O)CCOCC3)c2)cc1`, the compound was classed as inactive.

On to `CO[C@@]12[C@H](COC(N)=O)C3=C(C(=O)C(C)=C(N)C3=O)N1C[C@@H]1N[C@@H]12`, for which the result was inactive.

Take `Cc1ccc(S)cc1`: the compound was classed as inactive.

Turning to `CCCOCCOCCO`, the compound was classed as inactive.

In the case of `CC(C)(C)CC(C)(C)c1ccc(OCCO)cc1`, the outcome was inactive.

For `O=C(CCCCCCC(=O)Nc1ccccc1)NO`, the outcome was inactive.

`O=C(c1ccc(O)cc1)c1ccc(Cl)cc1`: the call was inactive.

Consider `CO[C@H]1C=CO[C@@]2(C)Oc3c(C)c(O)c4c(O)c(c5c(c4c3C2=O)=NC2(CCN(CC(C)C)CC2)N=5)NC(=O)/C(C)=C\C=C/[C@H](C)[C@H](O)[C@@H](C)[C@@H](O)[C@@H](C)[C@H](OC(C)=O)[C@@H]1C`, for which the result was inactive.

`CC(C)(O)c1ccccc1CC[C@@H](SCC1(CC(=O)O)CC1)c1cccc(/C=C/c2ccc3ccc(Cl)cc3n2)c1`: the outcome was inactive.

`NC(=O)Cn1c(=O)cc(CCN2CCN(c3nccc4sccc34)CC2)c2ccc(F)cc21`: the outcome was inactive.

In the case of `O=Cc1c(Cl)cccc1Cl`, the call was inactive.

In the case of `CC#N`, the outcome was inactive.

For the compound `CCCCCCCCCCOS(=O)(=O)O`, the result was inactive.

As for `NC(=O)N(O)[C@@H]1COc2cc(OCc3ccccc3)ccc21`, the compound was classed as inactive.

Regarding `OCC1CC=CCC1` (stereo unspecified), the compound was called inactive.

For the compound `CCCCCCOC(=O)C(C)C`, the call was inactive.

The next assay in a line: qHTS assay to identify small molecule agonists of the AP-1 signaling pathway (AID 1159526). The settings on record: ME-180 (cervical carcinoma) AP-1-bla reporter, beta-lactamase FRET ratio, 5 h; series mostly up to 76.8 µM.
Regarding `CC(=O)Oc1ccc2c(c1)CC[C@@H]1[C@@H]2CC[C@]2(C)[C@@H](O)CC[C@@H]12`, the result was inactive.

Take `CC(N)CN` (stereo unspecified): the result was inactive.

As for `COc1cc2ncnc(Nc3ccc(F)c(Cl)c3)c2cc1OCCCN1CCOCC1`, the result was inactive.

For the compound `CCc1nn(CCCN2CCN(c3cccc(Cl)c3)CC2)c(=O)n1CCOc1ccccc1`, the outcome was inactive.

Turning to `O=C(CCCN1CCN(c2ccc(F)cc2)CC1)NC1c2ccccc2CSc2ccccc21` (stereo unspecified), the result was inactive.

Take `CC(C)CCCC(=O)O`: the outcome was inactive.

Turning to `O=C(CS)OCCOC(=O)CS`, the outcome was inactive.

As for `CCCCCCCCCCCC[N+](C)(C)CC(=O)[O-]`, the result was inactive.

As to `O=C1OCCN1/N=C/c1ccc([N+](=O)[O-])o1`, the result was inactive.

With `COC(OC)(C(=O)c1ccccc1)c1ccccc1`, the result was inactive.

Regarding `CC(C)C(OC(=O)c1ccccc1)C(C)(C)COC(=O)c1ccccc1` (stereo unspecified), the outcome was inactive.

With `O=C(Nc1ccc([N+](=O)[O-])cc1)Nc1ccc([N+](=O)[O-])cc1`, the outcome was inactive.

With `CC(C)(CCl)c1ccccc1`, the result was inactive.

In the case of `Cc1nccn1-c1ccc(Sc2cccc(C3(C(N)=O)CCOCC3)c2)cc1`, the result was inactive.

In the case of `CC[C@@H]([C@H](C)O)n1ncn(-c2ccc(N3CCN(c4ccc(OC[C@@H]5CO[C@@](Cn6cncn6)(c6ccc(F)cc6F)C5)cc4)CC3)cc2)c1=O`, the outcome was inactive.

Consider `CO[C@@]12[C@H](COC(N)=O)C3=C(C(=O)C(C)=C(N)C3=O)N1C[C@@H]1N[C@@H]12`, for which the outcome was inactive.

For the compound `Cc1ccc(S)cc1`, the outcome was inactive.

`CC(C)(C)CC(C)(C)c1ccc(OCCO)cc1`: the outcome was inactive.

`O=C(CCCCCCC(=O)Nc1ccccc1)NO`: the outcome was inactive.

Consider `O=C(c1ccc(O)cc1)c1ccc(Cl)cc1`, for which the outcome was inactive.

`CO[C@H]1C=CO[C@@]2(C)Oc3c(C)c(O)c4c(O)c(c5c(c4c3C2=O)=NC2(CCN(CC(C)C)CC2)N=5)NC(=O)/C(C)=C\C=C/[C@H](C)[C@H](O)[C@@H](C)[C@@H](O)[C@@H](C)[C@H](OC(C)=O)[C@@H]1C`: the outcome was inactive.

Turning to `CC(C)(O)c1ccccc1CC[C@@H](SCC1(CC(=O)O)CC1)c1cccc(/C=C/c2ccc3ccc(Cl)cc3n2)c1`, the outcome was inactive.

On to `O=Cc1c(Cl)cccc1Cl`, for which the result was inactive.

Take `CC#N`: the outcome was inactive.

Turning to `OCC1CC=CCC1` (stereo unspecified), the outcome was inactive.

Turning to `C[Si](NC1CCCCC1)(NC1CCCCC1)NC1CCCCC1`, the result was inactive.

As for `CCCCCCOC(=O)C(C)C`, the result was inactive.
